For orientation: Inhibition means the relative decrease from the control value, in per cent.

Entries with a potency or affinity are not part of this list.

The subject of one experiment is Klebsiella pneumoniae. To be noted: Concentration 32 ug.mL-1;; ASSAY_TEST Inhibition of Bacterial Growth; detection method Absorption (OD600); MEDIA CAMHB; plate type 384well; NBS; CORNING #3640; time 18 hr.
On to `Cc1ccccc1Cn1nc2c(=O)n(-c3cccc(Cl)c3C)ccn2c1=O`, for which the Inhibition is on record as 2.06%.
Same read-out and setting: next, `O=C(CSc1nnc2c(=O)n(-c3ccc(F)c(F)c3)ccn12)c1cccc(Cl)c1`: 12.31%; `Cc1cccc(Oc2nccn3c(=O)n(CC(=O)N4CCN(c5ccc(F)cc5)CC4)nc23)c1C`: 7.83%; `Cc1ccc(Oc2nccn3c(=O)n(CC(=O)Nc4ccc(Br)cc4F)nc23)cc1`: 2.41%.
The same measure, in the same setting: next, `COc1ccccc1-n1ccn2c(SCc3ccccc3C)nnc2c1=O`: 12.73%; `COc1ccc(NC(=O)Cn2nc3c(SC4CCCCC4)nccn3c2=O)cc1OC`: 12.09%.
The same measure, in the same setting: next, `COc1ccccc1NC(=O)Cn1nc2c(SCc3ccc(Cl)cc3)nccn2c1=O`: 9.59%; `CCC(Sc1nnc2c(=O)n(-c3cccc(OC)c3)ccn12)C(=O)Nc1cc(OC)ccc1OC` (stereo unspecified): 1.63%; `CCOc1ccc(-c2nc(CSc3nc4ccccc4n4c(C(C)C)nnc34)c(C)o2)cc1`: 2.25%.
In the case of `COc1ccc(-c2cc3c4nn(CC(=O)Nc5ccccc5)c(=O)n4ccn3n2)cc1`, the Inhibition amounted to 8.66%.
Still for that read-out and setting: next, `COc1cccc(Sc2nc3ccccc3n3c(=O)n(CC(=O)Nc4ccc(C)c(C)c4)nc23)c1`: 5.05%.

A further experiment relates to Candida albicans. The conditions noted are these: Concentration 32 ug.mL-1; ASSAY_TEST Inhibition of Fungal Growth; detection method Absorption (OD530).
`O=S(=O)(c1ccc2nncn2c1)N(Cc1cc(F)cc(F)c1)c1cccc(F)c1`: the Inhibition is on record as 2.7%.
Still for that read-out and setting: next, `COc1cccc(Oc2nccn3c(=O)n(CC(=O)Nc4ccccc4C(F)(F)F)nc23)c1`: 1.07%; `CCCc1nnc2c(=O)n(CC(=O)Nc3ccc(C#N)cc3)c3ccccc3n12`: 1.16%; `CC(C)c1nnc2c(=O)n(CC(=O)Nc3cccc(Cl)c3)c3ccccc3n12`: 3.06%.
In the case of `CC(C)CCn1c(=O)c2sccc2n2c(=O)n(Cc3ccccc3Cl)nc12`, the Inhibition was -1.94%.
The same measure, in the same setting: under `O=C(CSc1nnc2c(=O)n(-c3ccccc3)ccn12)Nc1ccccc1F` stands -0.73%; under `Cc1ccc(CN(c2ccc(C(C)C)cc2)S(=O)(=O)c2cccn3cnnc23)cc1`, 3.57%.
As to `CCCCc1ccc(NC(=O)CSc2nc3ccccc3n3c(C(C)C)nnc23)cc1`, the Inhibition is reported as 2.13%.
Same read-out and setting: under `COC(=O)c1cccc(NC(=O)Cn2nc3c(Oc4ccccc4)nccn3c2=O)c1` stands 3.07%.
On the same count and under the same terms, next, `N#Cc1cccc(NC(=O)CSc2nnc3c4cc(-c5ccccc5)nn4ccn23)c1`: 7.44%.
On to `COc1ccc(OC)c(NC(=O)Cn2nc3c(Sc4ccccc4)nc4ccccc4n3c2=O)c1`, for which the Inhibition was found to be 2.83%.
Still for that read-out and setting: next, `COc1cccc(NC(=O)Cn2nc3c4c5c(sc4ncn3c2=O)CCCC5)c1`: 6.83%.
Same read-out and setting: under `Cc1cc2nn(CC(=O)Nc3ccc(F)cc3)c(=O)n2c(Nc2ccccc2C)n1` stands 1.24%; under `CCCCOc1ccc(-c2cc3c4nnc(SCC(=O)Nc5ccc(C)c(C)c5)n4ccn3n2)cc1`, -1.19%; under `Cc1ccccc1Oc1nc2ccccc2n2c(=O)n(CC(=O)Nc3cccc(C(F)(F)F)c3)nc12`, 1.53%.
On the same count and under the same terms, next, `Cc1ccc(NC(=O)Cn2nc3ccc(SCc4ccc(Cl)cc4)nn3c2=O)c(C)c1`: 4.69%; `Cc1ccccc1Oc1nc2ccccc2n2c(=O)n(CC(=O)Nc3ccccc3C(F)(F)F)nc12`: 11.93%; `O=C(Cn1nc2c(Oc3ccccc3)nccn2c1=O)Nc1ccc(Br)cc1F`: 5.04%.
As to `C=Cc1ccc(CN(c2ccc(C(C)C)cc2)S(=O)(=O)c2cccn3cnnc23)cc1`, the Inhibition was determined as 3.5%.
Turning to `CCc1nnc2c(=O)n(CC(=O)Nc3cccc(C#N)c3)c3ccccc3n12`, the Inhibition came out at 5.47%.
Same read-out and setting: under `Cc1nnc2c(=O)n(CC(=O)Nc3ccccc3F)c3ccccc3n12` stands 3.67%; under `CCCNC(=O)CSc1nnc2c(=O)n(-c3ccc(F)cc3)ccn12`, 2.11%.
Same read-out and setting: next, `Cc1ccc(-c2cc3c4nnc(CCC(=O)NCc5ccc(C(F)(F)F)cc5)n4ccn3n2)cc1C`: 3.64%; `CCc1ccc(N(Cc2ccccc2C)S(=O)(=O)c2cccn3c(CC)nnc23)cc1`: 4.38%.
Same read-out and setting: next, `Cc1ccc(CNC(=O)Cn2nc3ccc(SC4CCCCC4)nn3c2=O)cc1`: 13.29%; `CCc1ccc(N(Cc2ccc(F)cc2)S(=O)(=O)c2cccn3c(CC)nnc23)cc1`: 33.96%.
`CCCc1nnc2c(=O)n(CC(=O)Nc3cccc(C(C)=O)c3)c3ccccc3n12`: the Inhibition is given as 6.89%.
On the same count and under the same terms, next, `Cc1nc(-c2ccccn2)cc2nn(CC(=O)Nc3ccccc3C(F)(F)F)c(=O)n12`: 0.65%.
On the same count and under the same terms, under `COc1ccc(CCn2c(=O)c3sccc3n3c(=O)n(CC(=O)c4ccccc4)nc23)cc1OC` stands 0.73%.
Take `Cc1ccccc1Cn1nc2c(=O)n(-c3cccc(Cl)c3C)ccn2c1=O`: the Inhibition is given as 0.54%.
On the same count and under the same terms, under `O=C(CSc1nnc2c(=O)n(-c3ccc(F)c(F)c3)ccn12)c1cccc(Cl)c1` stands 1.86%; under `Cc1cccc(Oc2nccn3c(=O)n(CC(=O)N4CCN(c5ccc(F)cc5)CC4)nc23)c1C`, -1.43%.
Still for that read-out and setting: under `Cc1ccc(Oc2nccn3c(=O)n(CC(=O)Nc4ccc(Br)cc4F)nc23)cc1` stands 2.18%; under `COc1ccccc1-n1ccn2c(SCc3ccccc3C)nnc2c1=O`, 3.95%.
Same read-out and setting: under `COc1ccc(NC(=O)Cn2nc3c(SC4CCCCC4)nccn3c2=O)cc1OC` stands -2.05%; under `COc1ccccc1NC(=O)Cn1nc2c(SCc3ccc(Cl)cc3)nccn2c1=O`, 1.74%; under `CCC(Sc1nnc2c(=O)n(-c3cccc(OC)c3)ccn12)C(=O)Nc1cc(OC)ccc1OC` (stereo unspecified), 1.95%.
Consider `CCOc1ccc(-c2nc(CSc3nc4ccccc4n4c(C(C)C)nnc34)c(C)o2)cc1`, for which the Inhibition is recorded as -0.51%.
Still for that read-out and setting: next, `COc1ccc(-c2cc3c4nn(CC(=O)Nc5ccccc5)c(=O)n4ccn3n2)cc1`: 6.28%.
Regarding `COc1cccc(Sc2nc3ccccc3n3c(=O)n(CC(=O)Nc4ccc(C)c(C)c4)nc23)c1`, the Inhibition is reported as 20.61%.

Source of the values: ChEMBL document CHEMBL4513146, “CO-ADD screening of Karazin Kharkiv National University (Ukraine) compounds”.
